Measurements as given in PMC4552634, “A New Set of Chemical Starting Points with Plasmodium falciparum Transmission-Blocking Potential for Antimalarial Drug Discovery” (PLoS ONE, 2015).
Read-outs that look alike come from different tables or passages of the source. Out of some 13,000 compounds screened, about 3,200 (25%) showed an effect of 50% or more. The list shows a part of the results.

System: P. falciparum stage V gametocytes
Set-up: BacTiter-Glo ATP luminescence viability of purified stage V gametocytes in 384-well plates, per cent inhibition versus DMSO
Conditions: 48 h, 5 µM, inhibitor

Structure (SMILES) | % Inhibition | % Inhibition (% Inhibition)
O=C(/C=C/c1ccc(Cl)cc1Cl)NC1CCC(CN2CCC(c3c[nH]c4ccccc34)CC2)CC1 (stereo not drawn) [TCMDC-139704] | -6.512% | –
COc1ccc2c(N/N=C/c3cccc([N+](=O)[O-])c3)cc(C)nc2c1 [TCMDC-142089] | 108% | –
CC(C)C[C@H](NC(=O)c1ccc(OCCN2CCOCC2)cc1)C(=O)N[C@H](/C=N/N1CCN(C)C1=O)CCc1ccccc1 [TCMDC-136154] | 6.527% | –
Cc1cccc2[nH]c(-c3cccc(-c4cccc(NC(=O)c5ccoc5)c4)c3)nc12 [TCMDC-136846] | 20.35% | –
CC(=NNC(=S)NCCc1ccccc1)c1ccccn1 [TCMDC-124270] | 79.29% | –
Cc1cc(Nc2ncc(C#N)c(Nc3ccccc3C(N)=O)n2)ccc1N1CCN(C)CC1 [TCMDC-134115] | 104.7% | –
O=C(/C=C/c1ccc(Cl)c(Cl)c1)NCCCCCN1CCC(c2[nH]nc(-c3ccccc3)c2Br)CC1 [TCMDC-139448] | -19.71% | –
CNCc1cccc(-c2ccc3ccnc(N)c3c2)c1 [TCMDC-136794] | 70.03% | –
c1cc(CNCc2ccc3c(c2)OCO3)cc(-c2cccc(CNc3ccc4ncccc4c3)c2)c1 [TCMDC-140721] | -2.829% | –
CC(=O)c1c(Nc2c(C)cc(C)cc2C)oc(C)cc1=O [TCMDC-125654] | 7.725% | –
O=C(Nc1ccc(N2CCCN(Cc3cccc(F)c3)CC2)cc1)c1cccs1 [TCMDC-135012] | -8.127% | –
CS(=O)(=O)CCNCc1nc(-c2ccc3c(Nc4ccc(Oc5ccccn5)cc4)ccnc3c2)cs1 [TCMDC-138438] | -37.4% | –
N#Cc1ccc(N[C@@H](CC2CCCCC2)C(=O)NCc2cc(F)c(F)cc2F)c2ccccc12 [TCMDC-136630] | -9.58% | –
CN(C)c1ccc(CN2CCC(CNC(=O)c3cc(-c4ccccc4F)cs3)C2)cc1.O=C(O)C(F)(F)F (stereo not drawn) [TCMDC-134453] | 72.61% | –
COc1ccc2ncc(F)c([C@@H](O)CN3CCC(NCc4cc(C#N)c5c(c4)CCO5)CC3)c2n1 [TCMDC-136078] | 86.13% | –
O=C(NCc1cccs1)[C@H](Cc1ccccc1)Nc1ccnc(NCCc2ccc(F)cc2)n1 [TCMDC-134825] | 42.49% | –
O=C(/C=C/c1cc(C(F)(F)F)ccc1F)NC1CCC(CN2CCC(c3c[nH]c4ccccc34)CC2)CC1 (stereo not drawn) [TCMDC-139855] | -4.527% | –
Cc1nc2ccc3ccc(CNc4ccc(C(=O)N[C@@H](CCC(=O)O)C(=O)N[C@@H](Cc5cccs5)C(=O)O)c(F)c4)cc3c2c(=O)[nH]1 [TCMDC-137819] | 7.673% | –
COc1ccc(NC(=O)[C@H](Cc2ccccc2)Nc2cc(C)nc(NCC3CCCCC3)n2)cc1 [TCMDC-134929] | 14.59% | –
CC(C)CN1CCN(c2nc(C#N)c3c(c2C(=S)NC2CCCCC2)CC(C)(C)OC3)CC1 [TCMDC-124173] | 83.9% | –
CC(C)=CC1C(C(=O)n2c(N)nc3ccccc32)C1(C)C (stereo not drawn) [TCMDC-131688] | 3.871% | –
O=C(Cn1c(SCc2cccc(F)c2F)cc(=O)c2ccccc21)N(CCn1ccnc1)Cc1ccc(-c2ccc(C(F)(F)F)cc2)cc1 [TCMDC-141468] | 91.6% | –
CN(C)S(=O)(=O)n1ncc2c3c(N)nc(N)nc3ccc21 [TCMDC-131933] | 29.56% | –
CC(C)CCNCC(O)Cn1c2ccc(Cl)cc2c2cc(Cl)ccc21 (stereo not drawn) [TCMDC-125673] | 69.1% | –

Structure (SMILES) | % Inhibition | % Inhibition (% Inhibition)
Cc1nnsc1C(=O)Nc1ccc(-c2cccc(-c3nc4ccc(F)cc4[nH]3)c2)cc1 [TCMDC-137080] | -15.9% | –
O=C(Nc1ccc2c(c1)CCC2)c1ccc(N2CCN(c3ccncc3)CC2)cc1 [TCMDC-135127] | 32.87% | –
Cc1cccc2nc(-c3ccc(-c4cccc(NC(=O)COc5ccccc5C(N)=O)c4)s3)[nH]c12 [TCMDC-132133] | 0.7486% | –
CC[C@H]1CN2CC[C@@H]1C[C@H]2[C@H](O)c1cc(N2CCC(O)(c3ccc(Cl)cc3)CC2)nc2ccc(OC)cc12 [TCMDC-141439] | 74.49% | –
CC[C@H]1CN2CC[C@H]1C[C@H]2[C@H](O)c1ccnc2ccc(O)cc12 [TCMDC-131425] | 22.33% | –
CS(=O)(=O)c1cccc(-c2ccc3oc(C(N)=O)c(NC(=O)c4cccs4)c3c2)c1 [TCMDC-138862] | 19.31% | –
CN(c1cc(NC(=O)c2ccccc2)ccn1)C1CCN(Cc2cccc(F)c2)CC1 [TCMDC-135011] | 9.307% | –
O=c1cc(NC[C@@H]2CCC[C@@H]2NCc2ccc(Cl)c(Cl)c2)[nH]c2ccccc12 [TCMDC-139627] | -25.41% | –
Cc1ccc(C)c(Cn2c(N3CCC(C(=O)NCc4cccs4)CC3)nc3ccccc32)c1 [TCMDC-124399] | -1.754% | –
O=C(Nc1ccc2c(c1)CCC2)c1cccc(N2CCN(c3ccncc3)CC2)c1 [TCMDC-135125] | 2.245% | –
COCC(=O)N(Cc1cccc(-c2ccc(CNCCc3ccccc3)cc2)c1)C1CCN(Cc2ccccc2)CC1 [TCMDC-140536] | 103% | –
c1ccc(Oc2ccc(Nc3nncc4ccccc34)cc2)cc1 [TCMDC-137229] | 25.45% | –
Cc1cccc2nc(-c3ccc(-c4ccc(CN5CCC(C(N)=O)CC5)cc4)s3)[nH]c12.O=C(O)C(F)(F)F [TCMDC-132695] | 10.69% | –
Cc1ccccc1OCC(O)CN1CCC(C2CCN(CC(O)COc3ccccc3C)CC2)CC1 (stereo not drawn) [TCMDC-131841] | 97.67% | –
Cc1c(-c2ccccc2)ccc2[nH]cc(CC#N)c12 [TCMDC-139748] | 49.07% | –
COc1cc(F)c2nccc([C@@H](O)CN3CCC(NCc4ccc5c(n4)NC(=O)CS5)C(F)C3)c2c1 (stereo partly drawn) [TCMDC-141805] | -13.4% | –
O=S(=O)(NCCN1CCCC1)c1ccc(-c2cccc(CNCc3ccccc3)c2)s1 [TCMDC-132216] | 86.1% | –
COc1ccc2nccc(N3CCC(SCCNCc4cc5c(cn4)OCCO5)C3)c2n1 (stereo not drawn) [TCMDC-134286] | 24.01% | –
CC(C)Oc1ccc2c(c1)OC(c1ccccc1)(C(F)(F)F)NC2=O (stereo not drawn) [TCMDC-123633] | 28.56% | –
Cc1cc(NC(=O)c2cccs2)ccc1OC1CCN(Cc2ccc(C#N)cc2)C1 (stereo not drawn) [TCMDC-133960] | 27% | –
Cc1nc(N)nc(N)c1CCCOc1ccccc1Br [TCMDC-138069] | -36.44% | –
CC1(C)CC(=O)c2c(O)cc(OCc3ccncc3)cc2O1 [TCMDC-131348] | -21.15% | –
COc1ccc(OC(C)CNC(=O)c2cc([N+](=O)[O-])ccc2-c2ccc(OC)cc2)cc1 (stereo not drawn) [TCMDC-132303] | 16.94% | –
CCC(C)CN1CCCN(c2ccc(NC(=O)c3cccs3)cc2)CC1 (stereo not drawn) [TCMDC-134998] | 9.826% | –

Structure (SMILES) | % Inhibition | % Inhibition (% Inhibition)
CNCCNCc1cccc(-c2ccc(-c3nc4cccc(C)c4[nH]3)s2)c1.O=C(O)C(F)(F)F [TCMDC-132835] | 98.35% | –
CN(C)Cc1ccc2cc(NC(=O)c3ccc(-c4ccc(Cl)cc4)cc3)ccc2n1 [TCMDC-134644] | 5.45% | –
CC(=O)Nc1ccc(CNCCc2ccc(NC(=O)c3cc(Cl)cc(Cl)c3)cc2)cc1 [TCMDC-140678] | 2.681% | –
CC1CCN(Cc2c(O)ccc3c(=O)c(-c4nc5ccccc5s4)c(N)oc23)CC1 [TCMDC-124313] | 12.71% | –
CCCC1(NC[C@@H](O)[C@H](Cc2ccccc2)NC(=O)c2cc(NCC)cc(N3CCCCS3(=O)=O)c2)CCC1 [TCMDC-135374] | 23.04% | –
CO[C@@H]1C[C@@H](C(=O)Nc2ccccc2)N(c2ccc(C#N)c3ccccc23)C1 [TCMDC-135413] | 86.31% | –
O=C(NCCCCN1CCCC2c3ccc(O)cc3CCC21)c1ccc(-c2ccccc2)cc1 (stereo not drawn) [TCMDC-139084] | – | -62.82%
COc1ccc(Cc2cnc3nc(N)nc(N)c3c2C)cc1OC [TCMDC-138057] | 6.807% | –
Cc1cccc(CNc2nc(C)cc(NCCC(=O)NCc3cccc(F)c3)n2)c1 [TCMDC-134882] | 28.72% | –
O=C(Nc1ccc(-c2nc3ccccc3[nH]2)cc1)c1ccc(N2CCCC2)c([N+](=O)[O-])c1 [TCMDC-124370] | 0.2157% | –
O=C(NCc1cccc2ccccc12)C(c1cc2ccccc2o1)N1CCN(C(c2ccccc2)c2ccccc2)CC1 (stereo not drawn) [TCMDC-141007] | 25.05% | –
Cc1ccccc1NC1=NC(=S)N(c2cccc(C(F)(F)F)c2)C12CCC(C(C)(C)C)CC2 (stereo not drawn) [TCMDC-125677] | 20.36% | –
COc1ccc(NC(=O)c2ccc(-c3nc(-c4cccc(C(F)(F)F)c4)cs3)cc2)cc1N1CCN(C)CC1 [TCMDC-138686] | 5.66% | –
CN1CCCN(Cc2cccc(-c3cccc(NC(=O)c4ccc(Cl)cc4)c3)c2)CC1 [TCMDC-132653] | 14.2% | –
O=C(Nc1cccc(CN2CCN(C(=O)c3cccs3)CC2)c1)c1cccs1 [TCMDC-136329] | 33.24% | –
Cc1[nH]c(C)c(-c2ccc(S(=O)(=O)c3ccc(Cl)cc3)cc2)c(=O)c1Cl [TCMDC-137412] | 67.97% | –
Cc1ccccc1C1CCN(C2CCC(NC(=O)c3ccc(-c4cccc(C(F)(F)F)c4)o3)CC2)CC1 (stereo not drawn) [TCMDC-134108] | 57.44% | –
Cc1nnsc1C(=O)Nc1cccc(-c2cccc(-c3nc4ccc(F)cc4[nH]3)c2)c1 [TCMDC-137081] | 77.92% | –
COc1ccc(NC(=O)Nc2cc(C)nc3ccccc23)cc1Cl [TCMDC-139820] | -57.55% | –
CCc1ccc(NC(=O)N(CCCN2CCN(C)CC2)Cc2csc(-c3ccc(CNCc4ccccc4)cc3)n2)cc1 [TCMDC-141641] | 9.107% | –
CCCCCN1C(=O)N(c2ccc(Cl)c(Cl)c2)C(N(O)C(=O)Nc2ccc(Cl)c(Cl)c2)C1(C)C (stereo not drawn) [TCMDC-124134] | 67.16% | –
c1ccc(Oc2ccc(Nc3ccnc(Nc4ccc5cn[nH]c5c4)n3)cc2)cc1 [TCMDC-138574] | -56.78% | –
CC(C)(C)c1cc(C(=O)Nc2ccc(C(=N)N)cc2)c(O)c(C(C)(C)C)c1 [TCMDC-136316] | 24.98% | –
CCOc1cc(C(=O)NC2CCN(Cc3ccccc3)CC2)ccc1-c1nc2cc(Cl)c(Cl)cc2[nH]1 [TCMDC-140080] | -6.754% | –
